KKLEB cytotox – cytotoxicity in KKLEB CF airway cells, primary screen, cytotoxicity control for CF NF-kB inhibitor project, cell-based, uHTS, fluorescence assay plates. KKLEB CF airway cells viability, ATPlite luminescence, overnight; active compounds read low; cells stimulated with P. aeruginosa culture filtrate. activity change (cytotoxicity), % at 5 µM. hit rate 0.36% among 360,000;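 active = corrected activity change at or below -50% at 5 µM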
MITF TRPM1 inh – inhibitors of MITF-dependent TRPM1 promoter reporter, primary screen, cell-based, SK-MEL-5, single point, luciferase; SK-MEL-5 TRPM1 promoter luciferase, 24 h; inhibition, % at 12.5 µM; hit rate 0.83% among 330,000; AID 488899, 2010;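 active = mean inhibition across replicates of 60% or more, whatever share of single replicates reaches that level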
Peg3 promoter – Peg3 promoter-driven luciferase inhibitors, primary screen, cell-based, HeLa, luciferase luminescence; hit rate 1.7% among 360,000; HeLa PEG-Prom luciferase reporter, overnight; AID 588405, 2011; inhibition, % at 20 µM;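 active = inhibition of at least 50% at 20 µM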
HIF-2a block – HIF-2a reporter inhibitors, primary screen, luminescence, 786-0 RCC cells | 786-0 RCC cells HIF-2a reporter, luciferase luminescence, overnight | inhibition, % at 18.8 µM | hit rate 0.72% among 360,000 | AID 624352, 2012;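 active = inhibition of the luminescence signal of 40% or more relative to plate controls, in a single-dose primary screen at 18.75 µM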
ABHD5 PLIN5 PPI – ABHD5-PLIN5 interaction inhibitors, primary screen, cell lysate, split luciferase complementation, luminescence. inhibition, % at 4 µM. hit rate 0.78% among 360,000. Split G. princeps luciferase complementation, 4 h;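 active = inhibition above the mean inhibition across every tested compound plus 3 SD, cut at about 22% in these data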;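 also: 0% = DMSO only wells and the 100% control is not disclosed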
Target sequence (Q00G26 whole entry, looked up): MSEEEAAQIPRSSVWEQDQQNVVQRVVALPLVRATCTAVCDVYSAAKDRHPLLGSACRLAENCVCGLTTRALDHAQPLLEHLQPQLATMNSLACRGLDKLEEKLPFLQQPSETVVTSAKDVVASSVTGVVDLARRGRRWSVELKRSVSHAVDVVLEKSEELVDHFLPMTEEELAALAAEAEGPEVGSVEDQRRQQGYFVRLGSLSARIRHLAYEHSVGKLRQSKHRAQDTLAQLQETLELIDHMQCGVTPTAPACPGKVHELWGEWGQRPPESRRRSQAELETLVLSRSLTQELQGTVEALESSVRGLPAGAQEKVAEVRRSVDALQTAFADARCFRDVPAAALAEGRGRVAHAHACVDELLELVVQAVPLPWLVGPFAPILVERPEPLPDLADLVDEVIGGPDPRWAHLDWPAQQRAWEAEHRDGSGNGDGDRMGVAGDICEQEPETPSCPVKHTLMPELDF
Target sequence (Q8WTS1 whole entry, looked up): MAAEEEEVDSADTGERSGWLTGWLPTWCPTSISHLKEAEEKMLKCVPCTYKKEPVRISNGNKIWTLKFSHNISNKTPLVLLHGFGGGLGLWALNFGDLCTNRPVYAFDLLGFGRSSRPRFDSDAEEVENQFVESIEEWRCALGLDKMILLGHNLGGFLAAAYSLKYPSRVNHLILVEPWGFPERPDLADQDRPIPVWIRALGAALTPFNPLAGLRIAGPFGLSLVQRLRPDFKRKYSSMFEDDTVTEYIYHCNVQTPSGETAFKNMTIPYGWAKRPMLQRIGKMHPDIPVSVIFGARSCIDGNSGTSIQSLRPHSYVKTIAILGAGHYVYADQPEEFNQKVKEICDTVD
CF NFkB inh – inhibitors of PAF-induced NF-kB signaling, primary screen, cell-based, GFP fluorescence, uHTS; AID 588850, 2011; inhibition, % at 5 µM; hit rate 0.86% among 360,000; KKLEB NF-kB-GFP reporter, GFP fluorescence overnight;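 active = at least 50% inhibition at 5 µM, scaled per plate between neutral and stimulator controls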;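 also: PAF is a Pseudomonas aeruginosa culture filtrate used as stimulus; plate controls were PAF-stimulated DMSO wells for no effect and unstimulated DMSO wells for full effect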
An asterisk follows results filed as active; ? = inconclusive; nt = no result given. Compounds with a hit are over-represented: about 3% of the library has one in this group of screens.

SMILES | KKLEB cytotox | MITF TRPM1 inh | Peg3 promoter | HIF-2a block | ABHD5 PLIN5 PPI | CF NFkB inh
O=C(c1ccc(NS(=O)(=O)/C=C/c2ccccc2)cc1)N1CCCCC1 | -69.3* | 12.4 | 13.4 | 20.8 | -3.9 | 56.0*
COc1ccc(-c2c[n+]3c4n2CCCCC4=C(c2ccccc2)C3)cc1 | 16.6 | 77.9* | 40.8 | -13.1 | 2.8 | -7.4
O=C(Nc1ncccn1)c1cc([N+](=O)[O-])cc([N+](=O)[O-])c1 | -11.9 | -2.6 | 7.3 | 15.7 | 0.4 | 25.7
CCCCCCCCCCCCN1[C@@H](CC(=O)O)c2cc(F)ccc2S1(=O)=O | -9.4 | -0.7 | -22.3 | -5.2 | 3.5 | 21.9
Clc1cccc(Cc2c(-c3ccccc3)nc3ccc(Cl)cn23)c1 | 2.3 | nt | -63.3 | -163.6 | 0.1 | 10.6
O=C(NCc1ccc(Cl)cc1)c1ccc(CNc2c(N3CCCC3)c(=O)c2=O)cc1 | 4.0 | 0.6 | 3.3 | 50.6* | -2.0 | 1.5
CCc1cccc(CC)c1NC(=S)Nc1cccc(Cl)c1Cl | 4.8 | 9.3 | 18.5 | 13.3 | -7.8 | 7.0
O=C1C=C(c2c(O)ccc3ccccc23)c2ccccc2C1=O | -35.7 | ? | 106.8* | 84.4* | 91.0* | 88.4*
Cc1nn(CC(=O)NCCCN2CCC(N3CCCCC3)CC2)c(=O)c2cc(-c3ccccc3)nn12 | -8.4 | -22.4 | 77.9* | 5.0 | -3.7 | -7.1
COc1ccccc1NC(=O)C(C)OC(=O)CC1CCCCC1 (stereo unspecified) | 3.8 | -0.2 | 8.3 | 7.2 | -12.3 | 12.1
COc1cc([C@@H]2c3cc4c(cc3[C@H](O)[C@H]3COC(=O)[C@H]23)OCO4)cc(OC)c1OC | -27.8 | 61.3* | -33.0 | 28.5 | -0.1 | 51.0*
CCCCC[n+]1ccn(C2=C([O-])c3ccccc3C(=O)/C2=N\S(=O)(=O)c2ccc(Cl)cc2)c1 | 3.2 | 78.3* | 10.0 | 1.0 | 4.6 | 29.5
CCCCCCCNC(=O)C1(CC2CC(c3ccc(Cl)cc3)=NO2)CCNCC1 (stereo unspecified) | -19.2 | 88.4* | 111.0* | -2.3 | 15.9 | 25.4
Cc1c(/C(O)=C2\C(=O)C(=O)N(CCN(C)C)C2c2ccccc2)cnn1-c1ccccc1 (stereo unspecified) | 9.6 | 5.0 | -13.4 | 17.9 | -5.0 | 3.1
CCCC(O)(c1ccc(Cl)cc1)C(CN1CCOCC1)c1ccc(Cl)cc1 (stereo unspecified) | 2.4 | 5.5 | 57.7* | 6.6 | -5.8 | 12.2
c1ccc(-c2cc(NCCN3CCCCC3)c3ccccc3n2)cc1 | -4.7 | 51.6 | 101.2* | 26.0 | 5.1 | -38.7
C=CCOC(=O)C1=C[C@H](c2coc3ccccc3c2=O)[C@@H](CCCO)[C@H](OCC)O1 | -7.8 | -21.6 | 13.8 | 15.0 | 4.9 | 9.0
CN(C)c1ccnc2sc(C(=O)c3ccc(Br)cc3)c(N)c12 | 15.7 | -63.4 | -199.1 | -200.0 | 0.5 | -19.3
O=C(CSc1nnc2c(n1)[nH]c1ccccc12)N1CCCCC1 | 4.2 | -4.7 | -23.4 | 13.9 | 9.7 | -10.3
Cc1cn([C@H]2C[C@H](O)[C@@H](CNCc3ccc(F)c(N4CCOCC4)c3)O2)c(=O)[nH]c1=O | -1.2 | nt | 0.2 | -6.0 | -2.3 | 0.1
CC(OC(=O)c1ccc(Cl)c([N+](=O)[O-])c1)C(=O)N1CCN(Cc2ccccc2)CC1 (stereo unspecified) | 2.4 | 15.0 | 78.3* | 24.6 | -6.3 | 13.9
CC(=O)N1CCCC1(C(=O)O)c1ccccc1 (stereo unspecified) | -5.0 | 4.7 | 10.4 | 12.4 | -1.2 | 3.8
CCN(CC)C(=S)SSC(=S)N(CC)CC | 4.8 | 31.3 | 68.0* | 27.8 | 8.7 | -20.8
